Reference: PubChem BioAssay (EPA / NIEHS)
Several values for one entry are separate records, joined by “and”; a condition that tells them apart may be missing. Equal entries are not always repeated. The source holds several records for some structures; these can differ, active in one and inactive in another. Activity calls are given as the source filed them. The calls were made as follows: active = hit-call score of the fitted dose curve at least 0.9, where 1 is the maximum; inactive = score below 0.9.

Target: Bile acid receptor (Homo sapiens) (UniProt Q96RI1)
Sequence (Q96RI1 whole entry, looked up): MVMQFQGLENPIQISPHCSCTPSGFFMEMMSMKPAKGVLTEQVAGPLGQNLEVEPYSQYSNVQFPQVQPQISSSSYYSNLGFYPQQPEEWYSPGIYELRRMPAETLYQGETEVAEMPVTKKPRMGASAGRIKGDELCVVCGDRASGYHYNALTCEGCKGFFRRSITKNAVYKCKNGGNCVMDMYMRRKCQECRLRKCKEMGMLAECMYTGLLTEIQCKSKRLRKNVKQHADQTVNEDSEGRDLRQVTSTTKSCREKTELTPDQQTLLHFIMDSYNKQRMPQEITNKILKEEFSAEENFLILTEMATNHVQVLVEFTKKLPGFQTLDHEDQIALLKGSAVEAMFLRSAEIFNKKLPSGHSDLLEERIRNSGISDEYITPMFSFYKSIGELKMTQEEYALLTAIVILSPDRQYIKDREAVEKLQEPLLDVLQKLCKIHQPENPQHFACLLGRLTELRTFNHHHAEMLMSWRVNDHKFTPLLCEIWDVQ
Test: ATG_IR1_CIS: Attagene CIS-FACTORIAL HepG2 Assay for human Nuclear Receptor Subfamily 1 Group H Member 4 (NR1H4), IR1 submotif (AID 2282946)
Conditions: IR1 reporter transcription, actives raise or lower the signal
Experimental: ATG_CIS is a cell-based, multiplexed-readout assay that uses HepG2, a human liver cell line, with measurements taken at 24 hours after chemical dosing in a 24-well plate.ATG_IR1_CIS is one of 52 assay component(s) measured or calculated from the ATG_CIS assay. It is designed to make measurements of mRNA induction, a form of inducible reporter, as detected with fluorescence intensity signals by Reverse transcription polymerase chain reaction (RT-PCR) and Capillary electrophoresis technology.Data from the assay component ATG_IR1_CIS was analyzed into 1 assay endpoint. This assay endpoint, ATG_IR1_CIS, was analyzed with bidirectional fitting relative to DMSO as the negative control and baseline of activity. Using a type of inducible reporter, measures of mRNA for gain or loss-of-signal activity can be used to understand the reporter gene at the transcription factor-level as they relate to the gene NR1H4. Furthermore, this assay endpoint can be referred to as a primary readout, because this assay has produced multiple assay endpoints where this one serves a reporter gene function. To generalize the intended target to other relatable targets, this assay endpoint is annotated to the nuclear receptor intended target family, where the subfamily is non-steroidal.
Human liver HepG2 cells are transiently transfected with multiple reporter transcription units (MRTUs) in 6-well plates using FuGene 6 reagent (Roche; 3 ml FuGene/1 mg DNA). The MRTU constructs are regulated by a cis-regulating element (promoter). […] A major difference between the CIS and TRANS system is that in CIS activities of endogenous TFs are measured, whereas the TRANS assay evaluates changes in activities of exogenous, chimeric NR-Gal4 proteins. […] At the end of 24 hour incubation, total RNA was isolated using TriZol reagent (Invitrogen). The isolated RNA is then reverse-transcribed using oligo(dT) primer and Mo-MLV reverse transcriptase (Invitrogen) with DNAse I (Ambion) treatment for 30 min. The one-tenth of the produced cDNA was amplified by PCR using Taq DNA polymerase (Invitrogen) and two reporter sequence-specific primers. The PCR products were fluorescently labeled by primer extension with 6-arboxyfluorescein (6-FAM) 5'-labeled reporter sequence-specific primer (2 min at 95 C, 20 s at 68 C and 10 min at 72 C) and these products were digested with 5U of HpaI (New England Biolabs) for 2h at 37 C. The fragments were purified using Qiaquick PCR columns (Qiagen), analyzed on an ABI 3130xL genetic analyzer (Applied Biosystems) with peak positions identified by using a set of X-rhodamine (ROX)-labeled MapMarker1000 molecular weight standards (BioVentures). The raw capillary electrophoresis data was processed using Attagraph software (Attagene).

| SMILES | outcome | AC50 |
| --- | --- | --- |
| Nc1ccc([N+](=O)[O-])cc1 | inactive |  |
| CCC(C)c1ccc(O)cc1 (configuration not stated) | inactive |  |
| Nc1ccc(Cl)cc1N | inactive |  |
| CN(C)c1ccccc1 | inactive |  |
| O=P(OCCCl)(OCCCl)OCCCl | inactive |  |
| C[C@]12C=CC3=C4CCC(=O)C=C4CC[C@H]3[C@@H]1CC[C@@H]2O | inactive | 760 nM (active) and 26.7 µM (active) and 26.8 µM (active) |
| Clc1ccc(C(c2ccc(Cl)cc2)C(Cl)Cl)cc1 |  | 21.2 µM (active) |
| c1ccc(NNc2ccccc2)cc1 | inactive |  |
| CN(C)C(=O)Nc1ccc(Cl)cc1 | inactive |  |
| CCOC(=O)[C@]1(c2ccccc2)Oc2ccccc2[C@@H]1N | inactive |  |
| CCC[CH2][Sn]([Cl])([CH2]CCC)[CH2]CCC |  | 0.0138 µM (active) |
| N#CC(Br)Br | inactive |  |
| Cc1cc(N=Nc2ccccc2C)ccc1N | inactive |  |
| CCCCCCCCOC(=O)c1ccc(C(=O)OCCCCCCCC)c(C(=O)OCCCCCCCC)c1 | inactive |  |
| CN(C)[C@@H]1C(=O)C(C(N)=O)=C(O)[C@@]2(O)C(=O)C3=C(O)c4c(O)cccc4[C@@](C)(O)[C@H]3C[C@@H]12 | inactive |  |
| CS(=O)(=O)NC(=O)c1cc(Oc2ccc(C(F)(F)F)cc2Cl)ccc1[N+](=O)[O-] | inactive |  |
| CC(C)(OOC(C)(C)c1ccccc1)c1ccccc1 | inactive |  |
| CC(C)COC(=O)c1ccccc1C(=O)OCC(C)C | inactive |  |

| SMILES | outcome | AC50 |
| --- | --- | --- |
| OCCOCCO | inactive |  |
| ClCCOCCCl | inactive |  |
| O=C(N[C@H](c1ccccc1)[C@@H]1CN2CCC1CC2)c1c(Cl)ccc(C(F)(F)F)c1Cl | inactive |  |
| CC(C)N(Cc1ccccc1)C(=O)C(C)(C)C | inactive |  |
| Clc1ccccc1Cl | inactive |  |
| CCN(CC)N=O | inactive |  |
| CC(C)(O)c1cnn2c(-c3ccc(F)c(-c4c(F)cccc4C#N)c3)cnc2n1 | inactive |  |
| O=C1CCCO1 | inactive |  |
| OCCCl | inactive |  |
| CN(C)c1ccc(C(=O)c2ccc(N(C)C)cc2)cc1 | inactive |  |
| O=[N+]([O-])C(Br)(CO)CO | inactive |  |
| Cc1cccc(N)c1N | inactive |  |
| Nc1ccc(N=Nc2ccccc2)cc1 | inactive |  |
| CCNS(=O)(=O)C(F)(F)C(F)(F)C(F)(F)C(F)(F)C(F)(F)C(F)(F)C(F)(F)C(F)(F)F | inactive |  |
| Nc1ccc(Cc2ccc(N)cc2)cc1 | inactive |  |
| CCCCCCCCn1sccc1=O | inactive |  |
| Clc1ccc(C(c2ccc(Cl)cc2)C(Cl)(Cl)Cl)cc1 | inactive |  |
| COP(=S)(OC)SCN1C(=O)c2ccccc2C1=O | inactive |  |
